The supplement of paper PMC11732987, “Enantioselective OTUD7B fragment discovery through chemoproteomics screening and high-throughput optimisation” (Communications Chemistry, 2025)

Experiments:
Test in all cases: log2 ratio of Biotin-Ahx-Ub-VS probe labelling (fragment/DMSO); higher = less target engagement (more negative = stronger competition), active = hit call of the paper (q ≤ 0.05, log2 ratio ≤ -1)
Conditions in all cases: compound concentration: 200 uM; treatment time: 3 h
USP34 = USP34 (UniProt Q70CQ2)
Sequence of USP34 (Q70CQ2 whole entry, the tested form may be a part): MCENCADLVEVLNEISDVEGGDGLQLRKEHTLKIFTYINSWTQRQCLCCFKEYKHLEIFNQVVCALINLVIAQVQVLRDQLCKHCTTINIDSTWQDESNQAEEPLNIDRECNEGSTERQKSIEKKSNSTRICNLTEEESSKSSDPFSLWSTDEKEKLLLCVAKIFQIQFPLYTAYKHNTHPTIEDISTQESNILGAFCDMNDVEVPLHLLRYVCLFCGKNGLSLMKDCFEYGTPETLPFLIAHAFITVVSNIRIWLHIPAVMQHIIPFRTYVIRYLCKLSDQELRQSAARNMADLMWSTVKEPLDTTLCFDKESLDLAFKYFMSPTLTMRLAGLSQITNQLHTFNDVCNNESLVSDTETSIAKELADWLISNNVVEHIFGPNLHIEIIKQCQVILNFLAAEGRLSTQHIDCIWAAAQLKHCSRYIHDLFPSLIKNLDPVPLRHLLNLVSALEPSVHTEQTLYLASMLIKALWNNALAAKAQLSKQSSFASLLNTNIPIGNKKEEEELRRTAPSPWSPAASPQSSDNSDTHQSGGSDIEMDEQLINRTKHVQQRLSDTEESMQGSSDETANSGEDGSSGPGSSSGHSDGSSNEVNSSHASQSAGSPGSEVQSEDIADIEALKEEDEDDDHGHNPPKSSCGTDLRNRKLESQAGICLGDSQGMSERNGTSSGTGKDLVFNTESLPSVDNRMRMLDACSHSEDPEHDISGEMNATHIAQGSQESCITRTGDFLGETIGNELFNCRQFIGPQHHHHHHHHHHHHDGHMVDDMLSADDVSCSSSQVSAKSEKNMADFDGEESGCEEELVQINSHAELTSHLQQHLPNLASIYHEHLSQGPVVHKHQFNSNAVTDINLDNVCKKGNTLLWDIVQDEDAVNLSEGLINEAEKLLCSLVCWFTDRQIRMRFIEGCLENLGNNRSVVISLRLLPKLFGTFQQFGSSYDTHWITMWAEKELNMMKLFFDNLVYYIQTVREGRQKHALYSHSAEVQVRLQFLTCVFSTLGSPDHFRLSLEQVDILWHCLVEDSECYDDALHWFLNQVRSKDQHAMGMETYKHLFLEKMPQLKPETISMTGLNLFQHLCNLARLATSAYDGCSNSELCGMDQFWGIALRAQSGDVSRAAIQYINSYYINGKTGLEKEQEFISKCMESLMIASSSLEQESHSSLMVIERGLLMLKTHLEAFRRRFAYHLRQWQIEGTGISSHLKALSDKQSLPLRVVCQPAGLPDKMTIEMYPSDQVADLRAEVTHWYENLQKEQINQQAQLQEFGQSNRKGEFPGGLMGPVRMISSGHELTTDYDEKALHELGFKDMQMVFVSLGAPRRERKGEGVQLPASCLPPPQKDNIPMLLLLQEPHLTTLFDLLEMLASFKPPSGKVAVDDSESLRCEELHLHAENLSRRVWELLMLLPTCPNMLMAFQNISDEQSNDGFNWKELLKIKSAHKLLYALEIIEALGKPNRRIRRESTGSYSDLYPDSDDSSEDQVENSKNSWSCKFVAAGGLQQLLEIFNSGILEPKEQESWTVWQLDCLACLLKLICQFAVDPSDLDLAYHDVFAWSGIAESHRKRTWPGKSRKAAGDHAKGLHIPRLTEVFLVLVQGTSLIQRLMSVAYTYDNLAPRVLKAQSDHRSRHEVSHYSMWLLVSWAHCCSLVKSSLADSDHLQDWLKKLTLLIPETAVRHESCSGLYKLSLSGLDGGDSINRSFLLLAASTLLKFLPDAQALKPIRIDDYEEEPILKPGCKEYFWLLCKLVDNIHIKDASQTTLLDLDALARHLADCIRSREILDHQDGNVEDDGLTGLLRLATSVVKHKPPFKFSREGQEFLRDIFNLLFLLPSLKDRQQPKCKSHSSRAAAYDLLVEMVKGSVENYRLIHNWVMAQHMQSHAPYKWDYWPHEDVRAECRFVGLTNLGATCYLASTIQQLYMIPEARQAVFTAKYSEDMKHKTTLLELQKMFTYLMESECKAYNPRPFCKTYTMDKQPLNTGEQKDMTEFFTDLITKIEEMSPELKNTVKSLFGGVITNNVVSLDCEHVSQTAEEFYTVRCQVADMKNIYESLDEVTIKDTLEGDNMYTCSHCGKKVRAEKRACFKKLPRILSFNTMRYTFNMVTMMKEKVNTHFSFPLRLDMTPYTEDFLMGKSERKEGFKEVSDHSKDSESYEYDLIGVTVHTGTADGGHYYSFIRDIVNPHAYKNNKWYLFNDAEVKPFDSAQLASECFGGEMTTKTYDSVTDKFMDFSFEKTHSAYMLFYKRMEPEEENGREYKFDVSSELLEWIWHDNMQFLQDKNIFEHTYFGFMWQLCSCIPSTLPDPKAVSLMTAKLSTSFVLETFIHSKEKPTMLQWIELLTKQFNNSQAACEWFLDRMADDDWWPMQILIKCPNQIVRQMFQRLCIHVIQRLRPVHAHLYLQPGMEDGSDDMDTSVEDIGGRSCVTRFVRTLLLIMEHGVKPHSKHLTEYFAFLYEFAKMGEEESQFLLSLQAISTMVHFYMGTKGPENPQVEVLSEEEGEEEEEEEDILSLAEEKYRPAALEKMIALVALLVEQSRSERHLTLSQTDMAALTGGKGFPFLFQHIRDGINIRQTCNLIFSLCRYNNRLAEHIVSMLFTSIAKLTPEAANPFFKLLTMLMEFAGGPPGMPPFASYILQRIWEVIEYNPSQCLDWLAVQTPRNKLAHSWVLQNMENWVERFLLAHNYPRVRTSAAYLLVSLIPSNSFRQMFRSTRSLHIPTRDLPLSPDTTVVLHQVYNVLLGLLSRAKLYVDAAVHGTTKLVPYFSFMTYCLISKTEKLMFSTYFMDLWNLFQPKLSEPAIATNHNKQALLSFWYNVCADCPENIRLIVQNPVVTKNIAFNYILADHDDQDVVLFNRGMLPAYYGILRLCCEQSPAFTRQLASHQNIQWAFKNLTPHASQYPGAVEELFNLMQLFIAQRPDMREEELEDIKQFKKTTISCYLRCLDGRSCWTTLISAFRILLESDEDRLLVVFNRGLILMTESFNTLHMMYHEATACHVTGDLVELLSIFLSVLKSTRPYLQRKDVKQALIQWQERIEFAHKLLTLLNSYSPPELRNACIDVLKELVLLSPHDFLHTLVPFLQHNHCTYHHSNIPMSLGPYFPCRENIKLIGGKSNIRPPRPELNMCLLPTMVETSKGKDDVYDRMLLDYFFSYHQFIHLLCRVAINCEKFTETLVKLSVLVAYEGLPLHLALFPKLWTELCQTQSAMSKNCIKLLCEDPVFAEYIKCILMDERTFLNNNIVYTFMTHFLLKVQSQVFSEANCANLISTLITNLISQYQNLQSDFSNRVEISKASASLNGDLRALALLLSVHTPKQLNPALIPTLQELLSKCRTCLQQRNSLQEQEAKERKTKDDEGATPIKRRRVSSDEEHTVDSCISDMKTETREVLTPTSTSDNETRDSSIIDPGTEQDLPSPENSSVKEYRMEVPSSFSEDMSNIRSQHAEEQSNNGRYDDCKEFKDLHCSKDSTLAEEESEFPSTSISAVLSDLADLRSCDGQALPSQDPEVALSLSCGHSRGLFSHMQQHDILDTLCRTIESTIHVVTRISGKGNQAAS
Summary of the method: (§1)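 HEK293T lysate in Tris/CHAPS/IGEPAL buffer with protease inhibitors (495 µg per sample) was given fragment at 200 µM or vehicle for 3 h, in triplicate. It then received Biotin-Ahx-Ub-VS at 0.5 µM final for 1 h. Labelled DUBs were NeutrAvidin-enriched, digested with LysC and trypsin, and run by diaPASEF LC-MS/MS. Values are average log2 fragment/vehicle ratios by unpaired t-test on global-median-normalised Spectronaut quantities of proteins with ≥2 unique peptides.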

USP36 = biological target: T1, USP36 (UniProt Q9P275)
T1 sequence (whole entry): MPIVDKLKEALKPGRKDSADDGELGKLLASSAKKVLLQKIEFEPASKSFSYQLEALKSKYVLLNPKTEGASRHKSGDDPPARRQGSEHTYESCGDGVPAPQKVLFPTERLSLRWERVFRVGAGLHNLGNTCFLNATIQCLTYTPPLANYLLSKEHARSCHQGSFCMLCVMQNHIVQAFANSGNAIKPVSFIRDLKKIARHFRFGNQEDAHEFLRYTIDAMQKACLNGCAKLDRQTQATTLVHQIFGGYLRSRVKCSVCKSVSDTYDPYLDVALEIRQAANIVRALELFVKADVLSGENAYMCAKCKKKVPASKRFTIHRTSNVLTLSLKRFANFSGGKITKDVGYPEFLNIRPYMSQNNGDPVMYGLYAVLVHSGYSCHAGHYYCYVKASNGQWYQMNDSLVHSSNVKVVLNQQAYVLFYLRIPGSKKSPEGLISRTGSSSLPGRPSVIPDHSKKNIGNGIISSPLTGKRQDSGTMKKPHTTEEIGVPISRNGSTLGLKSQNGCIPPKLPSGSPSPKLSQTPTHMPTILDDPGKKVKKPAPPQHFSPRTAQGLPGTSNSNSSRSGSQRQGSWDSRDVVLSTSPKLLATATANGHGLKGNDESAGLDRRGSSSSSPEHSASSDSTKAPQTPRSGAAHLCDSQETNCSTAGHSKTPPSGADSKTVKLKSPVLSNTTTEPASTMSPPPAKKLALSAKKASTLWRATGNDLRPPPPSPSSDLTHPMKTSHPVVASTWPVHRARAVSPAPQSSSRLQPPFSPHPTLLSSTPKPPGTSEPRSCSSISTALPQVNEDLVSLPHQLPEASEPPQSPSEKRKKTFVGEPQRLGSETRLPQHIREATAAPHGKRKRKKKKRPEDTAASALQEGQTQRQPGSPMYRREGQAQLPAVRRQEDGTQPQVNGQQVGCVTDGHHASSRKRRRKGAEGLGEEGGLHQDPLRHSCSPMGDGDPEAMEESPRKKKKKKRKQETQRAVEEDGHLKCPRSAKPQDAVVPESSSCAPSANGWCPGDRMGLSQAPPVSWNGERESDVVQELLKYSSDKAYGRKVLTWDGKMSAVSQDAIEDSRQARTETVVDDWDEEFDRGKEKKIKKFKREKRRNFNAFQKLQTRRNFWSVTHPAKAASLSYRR
Summary of the method: as §1

USP38 = biological target: T2, USP38 (UniProt Q8NB14)
T2 sequence (whole entry): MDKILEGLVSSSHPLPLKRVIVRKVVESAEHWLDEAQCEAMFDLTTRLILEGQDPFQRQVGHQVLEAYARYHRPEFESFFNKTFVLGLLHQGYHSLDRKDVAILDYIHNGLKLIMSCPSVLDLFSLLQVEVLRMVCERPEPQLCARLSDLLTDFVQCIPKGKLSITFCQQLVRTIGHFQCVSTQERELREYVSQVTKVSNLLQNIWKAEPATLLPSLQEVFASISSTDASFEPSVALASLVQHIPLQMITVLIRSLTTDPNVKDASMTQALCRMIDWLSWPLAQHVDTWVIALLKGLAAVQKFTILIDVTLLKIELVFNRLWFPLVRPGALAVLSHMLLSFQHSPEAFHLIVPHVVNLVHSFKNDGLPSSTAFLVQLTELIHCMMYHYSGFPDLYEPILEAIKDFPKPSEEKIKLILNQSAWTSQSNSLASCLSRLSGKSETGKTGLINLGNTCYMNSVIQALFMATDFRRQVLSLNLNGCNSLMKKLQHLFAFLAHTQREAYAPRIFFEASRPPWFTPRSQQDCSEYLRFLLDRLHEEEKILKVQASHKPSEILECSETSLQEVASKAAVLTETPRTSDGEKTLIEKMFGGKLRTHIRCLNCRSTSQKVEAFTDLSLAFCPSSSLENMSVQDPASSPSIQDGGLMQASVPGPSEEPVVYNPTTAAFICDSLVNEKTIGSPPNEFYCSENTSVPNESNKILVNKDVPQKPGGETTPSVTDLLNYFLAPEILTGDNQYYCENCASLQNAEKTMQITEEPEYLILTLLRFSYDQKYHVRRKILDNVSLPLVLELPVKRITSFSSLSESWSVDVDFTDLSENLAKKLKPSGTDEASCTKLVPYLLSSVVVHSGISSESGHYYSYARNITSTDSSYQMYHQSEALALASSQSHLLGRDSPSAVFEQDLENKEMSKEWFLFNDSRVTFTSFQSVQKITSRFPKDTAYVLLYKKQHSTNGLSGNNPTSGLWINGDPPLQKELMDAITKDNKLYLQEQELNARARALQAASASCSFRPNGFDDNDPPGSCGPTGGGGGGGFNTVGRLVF
Summary of the method: as §1

USP39 = biological target: T3, USP39 (UniProt Q53GS9)
T3 sequence (whole entry): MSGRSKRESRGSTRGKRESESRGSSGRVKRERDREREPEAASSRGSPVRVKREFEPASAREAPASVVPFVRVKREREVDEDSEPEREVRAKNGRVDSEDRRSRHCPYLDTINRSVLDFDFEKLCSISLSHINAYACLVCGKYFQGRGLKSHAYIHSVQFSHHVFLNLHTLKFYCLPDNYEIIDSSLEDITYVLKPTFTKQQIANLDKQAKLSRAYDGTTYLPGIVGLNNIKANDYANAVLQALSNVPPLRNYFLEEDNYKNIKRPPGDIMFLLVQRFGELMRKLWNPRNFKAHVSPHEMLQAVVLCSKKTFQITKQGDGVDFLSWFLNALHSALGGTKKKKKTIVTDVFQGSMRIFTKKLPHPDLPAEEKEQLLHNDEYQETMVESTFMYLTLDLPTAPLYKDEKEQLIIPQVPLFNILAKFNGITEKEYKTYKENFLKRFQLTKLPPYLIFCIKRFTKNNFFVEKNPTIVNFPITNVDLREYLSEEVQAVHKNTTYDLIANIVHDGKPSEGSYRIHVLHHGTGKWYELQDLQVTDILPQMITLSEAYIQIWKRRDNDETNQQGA
Summary of the method: as §1

USP4 = biological target: T4, USP4 (UniProt Q13107)
T4 sequence (whole entry): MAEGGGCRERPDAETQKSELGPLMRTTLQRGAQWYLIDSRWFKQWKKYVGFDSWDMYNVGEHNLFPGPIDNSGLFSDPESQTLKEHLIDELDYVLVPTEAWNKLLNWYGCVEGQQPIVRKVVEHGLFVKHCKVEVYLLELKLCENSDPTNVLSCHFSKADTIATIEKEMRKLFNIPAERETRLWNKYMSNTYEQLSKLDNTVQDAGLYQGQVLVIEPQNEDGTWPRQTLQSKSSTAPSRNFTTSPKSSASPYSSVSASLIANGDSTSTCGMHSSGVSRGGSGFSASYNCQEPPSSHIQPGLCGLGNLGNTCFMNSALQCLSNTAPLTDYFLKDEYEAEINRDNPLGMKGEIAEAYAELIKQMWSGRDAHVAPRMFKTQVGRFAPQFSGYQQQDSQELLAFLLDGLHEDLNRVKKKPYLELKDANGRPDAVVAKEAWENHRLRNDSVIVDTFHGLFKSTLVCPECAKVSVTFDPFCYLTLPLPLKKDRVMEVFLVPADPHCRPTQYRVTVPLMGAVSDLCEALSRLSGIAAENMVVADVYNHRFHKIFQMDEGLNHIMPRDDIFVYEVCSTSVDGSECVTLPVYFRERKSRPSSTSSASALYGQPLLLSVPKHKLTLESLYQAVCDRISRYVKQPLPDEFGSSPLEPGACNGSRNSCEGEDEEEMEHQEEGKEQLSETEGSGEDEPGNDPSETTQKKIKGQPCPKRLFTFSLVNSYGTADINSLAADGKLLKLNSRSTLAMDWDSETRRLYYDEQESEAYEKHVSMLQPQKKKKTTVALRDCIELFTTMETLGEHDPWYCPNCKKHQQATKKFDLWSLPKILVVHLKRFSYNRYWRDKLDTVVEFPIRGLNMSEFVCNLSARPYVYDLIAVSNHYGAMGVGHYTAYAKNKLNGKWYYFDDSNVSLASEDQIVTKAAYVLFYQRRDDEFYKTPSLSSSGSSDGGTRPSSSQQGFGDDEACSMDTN
Summary of the method: as §1

Measured: log2 ratio of Biotin-Ahx-Ub-VS probe labelling

CC1CCc2onc(CNC(=O)CCl)c2C1 (stereo not given)
inactive: USP34 0.0236 | USP36 0.0286 | USP38 0.0155 | USP39 0.358 | USP4 0.094
